Data reported in the supplement of paper PMC11732987, “Enantioselective OTUD7B fragment discovery through chemoproteomics screening and high-throughput optimisation” (Communications Chemistry, 2025).

What was measured:
Experiment in all cases: log2 ratio of Biotin-Ahx-Ub-VS probe labelling (fragment/DMSO); higher = less target engagement (more negative = stronger competition), active = hit call of the paper (q ≤ 0.05, log2 ratio ≤ -1)
Details in all cases: compound concentration: 200 uM; treatment time: 3 h
USP34 = USP34 (UniProt Q70CQ2)
How it was run: (§1)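 Labelled DUBs from HEK293T lysate were NeutrAvidin-enriched, digested with LysC and trypsin, and run by diaPASEF LC-MS/MS. Before that, each 495 µg sample in Tris/CHAPS/IGEPAL buffer with protease inhibitors was treated in triplicate with fragment at 200 µM or vehicle for 3 h, then with Biotin-Ahx-Ub-VS at 0.5 µM final for 1 h. Values are average log2 ratios of fragment over vehicle by unpaired t-test, based on global-median-normalised Spectronaut label-free quantities from proteins with ≥2 unique peptides.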

USP36 = target: T1, USP36 (UniProt Q9P275)
T1 sequence (whole entry): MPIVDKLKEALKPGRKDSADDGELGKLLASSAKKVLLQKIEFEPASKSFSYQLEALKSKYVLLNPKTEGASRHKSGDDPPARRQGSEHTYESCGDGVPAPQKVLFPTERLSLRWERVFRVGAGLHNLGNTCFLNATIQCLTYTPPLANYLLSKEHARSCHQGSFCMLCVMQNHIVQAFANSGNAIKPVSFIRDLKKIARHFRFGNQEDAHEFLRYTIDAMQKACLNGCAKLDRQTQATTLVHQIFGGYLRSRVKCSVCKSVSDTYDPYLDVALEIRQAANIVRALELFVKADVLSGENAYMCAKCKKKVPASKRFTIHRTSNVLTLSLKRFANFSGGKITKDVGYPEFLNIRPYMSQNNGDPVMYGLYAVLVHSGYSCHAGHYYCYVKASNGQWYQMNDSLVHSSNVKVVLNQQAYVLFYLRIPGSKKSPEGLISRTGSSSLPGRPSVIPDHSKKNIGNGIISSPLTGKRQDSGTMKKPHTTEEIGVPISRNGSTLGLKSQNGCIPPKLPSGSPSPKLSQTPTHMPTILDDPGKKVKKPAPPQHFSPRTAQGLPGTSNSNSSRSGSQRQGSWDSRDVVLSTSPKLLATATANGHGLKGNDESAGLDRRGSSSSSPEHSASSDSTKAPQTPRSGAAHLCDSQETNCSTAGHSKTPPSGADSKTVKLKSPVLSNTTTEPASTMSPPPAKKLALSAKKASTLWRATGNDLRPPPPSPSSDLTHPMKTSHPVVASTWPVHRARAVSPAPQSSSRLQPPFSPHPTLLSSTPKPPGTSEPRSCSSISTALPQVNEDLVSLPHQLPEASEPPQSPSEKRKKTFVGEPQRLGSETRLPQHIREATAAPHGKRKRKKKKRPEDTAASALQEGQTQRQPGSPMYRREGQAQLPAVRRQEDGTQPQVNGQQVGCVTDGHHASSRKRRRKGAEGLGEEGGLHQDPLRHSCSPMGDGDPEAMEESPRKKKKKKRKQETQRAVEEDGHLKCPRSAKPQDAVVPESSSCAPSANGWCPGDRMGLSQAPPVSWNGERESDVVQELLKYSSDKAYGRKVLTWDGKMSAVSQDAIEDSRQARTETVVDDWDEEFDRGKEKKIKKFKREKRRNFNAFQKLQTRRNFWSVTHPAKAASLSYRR
How it was run: as §1

USP38 = target: T2, USP38 (UniProt Q8NB14)
T2 sequence (whole entry): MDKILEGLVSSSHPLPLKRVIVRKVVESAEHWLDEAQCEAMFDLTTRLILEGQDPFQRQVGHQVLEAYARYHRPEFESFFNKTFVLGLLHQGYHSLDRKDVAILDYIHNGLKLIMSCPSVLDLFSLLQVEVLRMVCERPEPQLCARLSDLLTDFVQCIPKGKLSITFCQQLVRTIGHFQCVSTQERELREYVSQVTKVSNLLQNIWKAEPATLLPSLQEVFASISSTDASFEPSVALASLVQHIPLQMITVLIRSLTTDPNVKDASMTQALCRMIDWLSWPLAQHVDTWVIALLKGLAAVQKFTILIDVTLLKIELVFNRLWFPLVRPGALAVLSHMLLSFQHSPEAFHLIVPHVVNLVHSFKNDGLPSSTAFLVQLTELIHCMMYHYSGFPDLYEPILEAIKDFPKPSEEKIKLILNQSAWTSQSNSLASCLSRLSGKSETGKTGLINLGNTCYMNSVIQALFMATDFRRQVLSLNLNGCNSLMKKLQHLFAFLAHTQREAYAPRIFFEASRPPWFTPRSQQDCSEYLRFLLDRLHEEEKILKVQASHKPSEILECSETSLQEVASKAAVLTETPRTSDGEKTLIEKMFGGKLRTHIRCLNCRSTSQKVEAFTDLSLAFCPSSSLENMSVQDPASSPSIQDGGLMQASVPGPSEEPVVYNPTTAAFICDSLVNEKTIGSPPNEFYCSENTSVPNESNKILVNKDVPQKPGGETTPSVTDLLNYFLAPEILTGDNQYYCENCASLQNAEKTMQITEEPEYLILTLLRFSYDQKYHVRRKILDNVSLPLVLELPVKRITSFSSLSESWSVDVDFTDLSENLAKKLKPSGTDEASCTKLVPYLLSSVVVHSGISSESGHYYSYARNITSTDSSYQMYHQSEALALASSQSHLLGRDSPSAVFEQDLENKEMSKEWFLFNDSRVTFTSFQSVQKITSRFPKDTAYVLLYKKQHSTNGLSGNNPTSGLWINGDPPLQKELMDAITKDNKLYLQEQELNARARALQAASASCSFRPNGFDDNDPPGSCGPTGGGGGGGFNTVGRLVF
How it was run: as §1

USP39 = target: T3, USP39 (UniProt Q53GS9)
T3 sequence (whole entry): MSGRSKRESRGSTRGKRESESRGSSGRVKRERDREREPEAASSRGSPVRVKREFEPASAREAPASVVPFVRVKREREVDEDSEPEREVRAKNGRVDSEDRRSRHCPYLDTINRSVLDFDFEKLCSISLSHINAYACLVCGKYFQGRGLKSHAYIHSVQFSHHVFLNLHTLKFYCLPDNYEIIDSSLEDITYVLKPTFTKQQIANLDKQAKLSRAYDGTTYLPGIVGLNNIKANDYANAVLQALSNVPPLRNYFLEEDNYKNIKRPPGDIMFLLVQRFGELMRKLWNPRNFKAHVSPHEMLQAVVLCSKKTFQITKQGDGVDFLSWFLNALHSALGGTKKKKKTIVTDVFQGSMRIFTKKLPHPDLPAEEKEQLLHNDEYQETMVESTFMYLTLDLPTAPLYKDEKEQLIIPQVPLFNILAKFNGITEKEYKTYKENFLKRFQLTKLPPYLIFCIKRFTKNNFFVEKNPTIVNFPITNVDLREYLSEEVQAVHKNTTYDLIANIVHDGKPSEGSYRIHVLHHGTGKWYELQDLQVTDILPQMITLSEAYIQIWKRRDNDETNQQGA
How it was run: as §1

USP4 = target: T4, USP4 (UniProt Q13107)
T4 sequence (whole entry): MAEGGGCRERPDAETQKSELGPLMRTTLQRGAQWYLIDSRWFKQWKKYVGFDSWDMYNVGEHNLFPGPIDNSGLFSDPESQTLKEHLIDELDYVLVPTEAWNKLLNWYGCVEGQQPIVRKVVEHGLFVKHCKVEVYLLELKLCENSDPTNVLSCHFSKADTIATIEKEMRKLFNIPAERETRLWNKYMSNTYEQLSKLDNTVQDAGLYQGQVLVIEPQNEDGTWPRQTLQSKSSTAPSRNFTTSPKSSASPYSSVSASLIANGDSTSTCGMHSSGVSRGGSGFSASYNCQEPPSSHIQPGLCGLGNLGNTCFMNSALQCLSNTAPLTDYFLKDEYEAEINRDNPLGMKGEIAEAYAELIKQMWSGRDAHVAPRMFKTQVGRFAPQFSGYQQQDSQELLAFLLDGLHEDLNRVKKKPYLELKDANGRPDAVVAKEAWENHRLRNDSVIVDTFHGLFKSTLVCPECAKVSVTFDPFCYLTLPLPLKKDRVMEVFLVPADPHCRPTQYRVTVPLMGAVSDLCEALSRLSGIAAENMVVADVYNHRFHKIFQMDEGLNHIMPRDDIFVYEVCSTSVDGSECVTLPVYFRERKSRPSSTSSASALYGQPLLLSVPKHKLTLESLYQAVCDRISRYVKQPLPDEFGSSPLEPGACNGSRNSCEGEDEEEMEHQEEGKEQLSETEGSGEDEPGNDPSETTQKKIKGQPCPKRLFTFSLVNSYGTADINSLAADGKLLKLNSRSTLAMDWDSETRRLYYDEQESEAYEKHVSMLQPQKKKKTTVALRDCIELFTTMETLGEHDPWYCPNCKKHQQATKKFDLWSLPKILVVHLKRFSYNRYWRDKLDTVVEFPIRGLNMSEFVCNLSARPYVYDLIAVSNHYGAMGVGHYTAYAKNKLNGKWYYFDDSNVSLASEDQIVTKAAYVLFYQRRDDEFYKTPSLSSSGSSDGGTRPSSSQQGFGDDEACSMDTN
How it was run: as §1

Measured: log2 ratio of Biotin-Ahx-Ub-VS probe labelling

USP34, sequence (Q70CQ2 whole entry, the tested form may be a part): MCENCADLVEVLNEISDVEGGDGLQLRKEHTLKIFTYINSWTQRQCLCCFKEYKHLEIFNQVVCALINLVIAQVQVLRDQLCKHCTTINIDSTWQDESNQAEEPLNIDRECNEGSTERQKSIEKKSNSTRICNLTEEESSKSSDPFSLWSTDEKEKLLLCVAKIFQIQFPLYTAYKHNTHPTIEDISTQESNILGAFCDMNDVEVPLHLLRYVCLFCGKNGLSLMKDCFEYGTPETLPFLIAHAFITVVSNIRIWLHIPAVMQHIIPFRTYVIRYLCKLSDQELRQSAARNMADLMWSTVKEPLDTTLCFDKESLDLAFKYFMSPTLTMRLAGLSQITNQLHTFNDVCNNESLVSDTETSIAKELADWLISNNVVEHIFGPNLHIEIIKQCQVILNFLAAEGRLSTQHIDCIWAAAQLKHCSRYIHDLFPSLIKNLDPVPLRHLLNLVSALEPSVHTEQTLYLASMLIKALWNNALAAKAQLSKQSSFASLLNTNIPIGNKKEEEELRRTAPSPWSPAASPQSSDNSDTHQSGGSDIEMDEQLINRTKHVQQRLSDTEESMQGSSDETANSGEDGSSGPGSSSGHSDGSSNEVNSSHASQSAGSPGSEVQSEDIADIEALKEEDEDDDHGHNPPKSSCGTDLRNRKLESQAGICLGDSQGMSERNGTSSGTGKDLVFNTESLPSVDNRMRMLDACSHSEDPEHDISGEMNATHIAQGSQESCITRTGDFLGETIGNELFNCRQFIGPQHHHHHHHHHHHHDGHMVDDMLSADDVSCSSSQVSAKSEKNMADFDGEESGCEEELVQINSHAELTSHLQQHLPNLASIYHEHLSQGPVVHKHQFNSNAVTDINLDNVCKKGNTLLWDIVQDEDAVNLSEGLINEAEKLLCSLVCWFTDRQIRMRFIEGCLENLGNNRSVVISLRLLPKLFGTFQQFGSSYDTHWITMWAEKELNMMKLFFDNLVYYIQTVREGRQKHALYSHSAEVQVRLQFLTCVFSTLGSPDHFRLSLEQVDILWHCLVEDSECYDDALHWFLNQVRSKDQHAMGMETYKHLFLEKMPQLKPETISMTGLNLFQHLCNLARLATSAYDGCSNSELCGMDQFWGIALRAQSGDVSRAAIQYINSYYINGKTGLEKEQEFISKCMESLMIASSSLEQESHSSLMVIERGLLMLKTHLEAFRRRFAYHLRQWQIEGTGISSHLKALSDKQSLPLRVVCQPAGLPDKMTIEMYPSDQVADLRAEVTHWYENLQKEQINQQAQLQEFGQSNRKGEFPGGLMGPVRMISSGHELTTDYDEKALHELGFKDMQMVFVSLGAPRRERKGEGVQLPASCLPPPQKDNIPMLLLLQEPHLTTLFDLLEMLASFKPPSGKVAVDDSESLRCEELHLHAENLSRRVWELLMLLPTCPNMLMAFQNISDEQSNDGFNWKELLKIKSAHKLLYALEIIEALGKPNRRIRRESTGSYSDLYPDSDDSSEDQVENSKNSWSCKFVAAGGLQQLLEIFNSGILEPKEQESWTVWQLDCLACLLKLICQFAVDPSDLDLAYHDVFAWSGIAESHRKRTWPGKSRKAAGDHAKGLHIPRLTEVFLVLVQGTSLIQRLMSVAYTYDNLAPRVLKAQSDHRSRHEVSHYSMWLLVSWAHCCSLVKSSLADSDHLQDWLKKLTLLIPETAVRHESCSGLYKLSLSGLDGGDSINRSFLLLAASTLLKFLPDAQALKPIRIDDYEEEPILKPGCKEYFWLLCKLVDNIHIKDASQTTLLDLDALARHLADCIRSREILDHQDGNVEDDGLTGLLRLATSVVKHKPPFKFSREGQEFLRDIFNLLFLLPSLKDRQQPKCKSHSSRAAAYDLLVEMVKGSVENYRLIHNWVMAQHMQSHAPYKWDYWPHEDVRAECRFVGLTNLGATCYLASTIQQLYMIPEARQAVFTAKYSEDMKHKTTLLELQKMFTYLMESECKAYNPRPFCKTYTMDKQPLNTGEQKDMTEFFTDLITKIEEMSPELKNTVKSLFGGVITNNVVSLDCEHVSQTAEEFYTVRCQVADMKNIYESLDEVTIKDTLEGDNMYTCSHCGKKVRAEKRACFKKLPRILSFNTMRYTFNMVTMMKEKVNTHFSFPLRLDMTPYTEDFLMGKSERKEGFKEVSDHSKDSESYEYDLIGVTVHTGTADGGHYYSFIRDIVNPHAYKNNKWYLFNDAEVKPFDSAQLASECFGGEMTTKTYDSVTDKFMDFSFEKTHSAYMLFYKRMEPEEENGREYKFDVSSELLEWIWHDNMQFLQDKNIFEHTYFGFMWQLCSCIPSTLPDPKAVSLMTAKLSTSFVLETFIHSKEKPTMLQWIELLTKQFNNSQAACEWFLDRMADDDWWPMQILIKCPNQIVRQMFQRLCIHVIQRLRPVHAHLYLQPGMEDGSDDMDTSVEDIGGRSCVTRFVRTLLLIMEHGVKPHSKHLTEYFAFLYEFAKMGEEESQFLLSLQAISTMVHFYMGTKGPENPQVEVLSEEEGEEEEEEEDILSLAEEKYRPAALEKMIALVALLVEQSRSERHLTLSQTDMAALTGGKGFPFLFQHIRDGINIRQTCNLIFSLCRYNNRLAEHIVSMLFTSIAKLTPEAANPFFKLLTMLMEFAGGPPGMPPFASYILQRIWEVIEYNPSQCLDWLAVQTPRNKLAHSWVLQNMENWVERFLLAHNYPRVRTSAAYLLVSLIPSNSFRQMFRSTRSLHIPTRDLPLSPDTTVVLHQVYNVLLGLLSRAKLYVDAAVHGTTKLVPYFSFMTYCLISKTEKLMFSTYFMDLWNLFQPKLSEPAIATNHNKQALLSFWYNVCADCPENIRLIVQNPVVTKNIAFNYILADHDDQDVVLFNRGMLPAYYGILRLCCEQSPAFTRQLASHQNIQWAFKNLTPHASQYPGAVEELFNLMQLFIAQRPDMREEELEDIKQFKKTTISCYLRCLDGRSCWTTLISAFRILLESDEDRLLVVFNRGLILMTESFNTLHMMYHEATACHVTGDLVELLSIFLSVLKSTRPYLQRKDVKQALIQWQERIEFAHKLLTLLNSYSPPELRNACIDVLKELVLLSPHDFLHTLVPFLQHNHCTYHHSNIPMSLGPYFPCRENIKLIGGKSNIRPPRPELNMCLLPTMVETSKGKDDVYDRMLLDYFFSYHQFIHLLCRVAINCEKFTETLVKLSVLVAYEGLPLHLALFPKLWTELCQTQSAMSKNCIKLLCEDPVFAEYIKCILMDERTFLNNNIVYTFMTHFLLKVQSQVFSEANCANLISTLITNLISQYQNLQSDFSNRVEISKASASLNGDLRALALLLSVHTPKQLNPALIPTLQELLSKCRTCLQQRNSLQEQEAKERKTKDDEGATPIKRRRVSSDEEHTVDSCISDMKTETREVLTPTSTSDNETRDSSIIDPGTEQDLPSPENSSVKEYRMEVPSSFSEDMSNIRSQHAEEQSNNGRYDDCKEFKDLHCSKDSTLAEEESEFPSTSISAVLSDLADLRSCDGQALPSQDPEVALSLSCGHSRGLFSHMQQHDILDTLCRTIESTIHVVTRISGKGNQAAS

CN(C(=O)CCl)c1nc2ccccc2s1
inactive: USP34 -0.279 | USP36 -0.0441 | USP38 -0.124 | USP39 0.31 | USP4 0.161
